High-throughput results (PubChem)
Mcl1-Noxa inh = Mcl-1/Noxa binding inhibitors, primary screen, biochemical, TR-FRET, 1536-well | Induced myeloid leukemia cell differentiation protein Mcl-1 (Homo sapiens), Q07820 | inhibition, % at 21.7 µM | 220,000 tested, 1.5% active | TR-FRET Mcl-1/Noxa peptide binding, 2 h;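 active means compounds that cut the protein-peptide binding signal by more than 50% relative to plate controls in a single-dose test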;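 further: His-tagged Mcl-1 with rhodamine Noxa BH3 peptide and terbium anti-His antibody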
Target sequence (Q07820 whole entry, looked up): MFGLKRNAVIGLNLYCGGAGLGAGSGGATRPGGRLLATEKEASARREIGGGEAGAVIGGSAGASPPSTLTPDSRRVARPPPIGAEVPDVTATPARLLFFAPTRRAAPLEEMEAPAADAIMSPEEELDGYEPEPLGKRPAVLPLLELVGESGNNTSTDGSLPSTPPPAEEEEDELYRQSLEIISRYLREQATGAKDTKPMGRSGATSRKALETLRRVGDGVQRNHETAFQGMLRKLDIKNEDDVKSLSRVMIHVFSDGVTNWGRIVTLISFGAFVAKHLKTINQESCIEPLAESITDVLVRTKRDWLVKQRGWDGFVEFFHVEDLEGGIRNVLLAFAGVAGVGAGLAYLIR
GLD-1 RNA inh = GLD-1/TGE RNA complex disruptors, primary screen, biochemical, fluorescence polarization | purified GLD-1 + fluorescein TGE RNA | inhibition, % at 5.96 µM | 320,000 tested, 0.44% active;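 active means percent inhibition above a per-plate cutoff, the plate mean of test compounds plus 3 SD, cut at about 30% in these data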
Target sequence (Q17339 whole entry, looked up): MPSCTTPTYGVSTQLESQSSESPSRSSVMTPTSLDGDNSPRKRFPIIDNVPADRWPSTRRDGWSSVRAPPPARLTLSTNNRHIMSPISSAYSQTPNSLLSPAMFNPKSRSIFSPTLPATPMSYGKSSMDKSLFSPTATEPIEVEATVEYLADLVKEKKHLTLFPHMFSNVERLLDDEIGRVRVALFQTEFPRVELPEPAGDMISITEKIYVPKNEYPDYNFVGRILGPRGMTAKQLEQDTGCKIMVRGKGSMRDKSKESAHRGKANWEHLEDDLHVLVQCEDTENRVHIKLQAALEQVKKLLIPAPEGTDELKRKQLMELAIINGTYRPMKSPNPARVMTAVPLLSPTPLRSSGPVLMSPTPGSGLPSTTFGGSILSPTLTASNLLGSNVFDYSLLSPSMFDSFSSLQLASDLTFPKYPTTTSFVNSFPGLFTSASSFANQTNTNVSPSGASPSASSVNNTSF
Bim-Mcl-1 = inhibitors of Bim peptide binding to Mcl-1, primary screen, biochemical, bead-based flow cytometry, multiplex; Bim peptide-Mcl-1 binding; inhibition, % at 10 µM; 190,000 tested, 0.1% active; AID 1009, 2008; in the data active means inhibition above about 40%
Bcl-xL primary = inhibitors of human Bcl-xL, primary screen, biochemical, fluorescence polarization, HTS; Bcl-2-like protein 1 (Homo sapiens), Q07817; AID 2129, 2009; inhibition, % at 10.9 µM; GST-Bcl-xL / FITC-Bim BH3 peptide fluorescence polarization; 320,000 tested, 0.7% active;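 active means inhibition above the mean of all tested compounds plus 3 SD, cutoff set per campaign, cut at about 30% in these data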;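 further: inhibitors lower millipolarization by displacing the labeled peptide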
Mcl1 Bid PPI = Mcl-1/Bid binding inhibitors, primary screen, biochemical, TR-FRET, 1536-well; Induced myeloid leukemia cell differentiation protein Mcl-1 (Homo sapiens), Q07820; TR-FRET Mcl-1/Bid-Dy647 peptide binding; inhibition, % at 21.7 µM; 220,000 tested, 0.97% active;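 active means compounds that cut the binding signal by more than half at the single screening dose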;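 further: His-tagged Mcl-1 with europium anti-His antibody binding Bid BH3 peptide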
MCL1-BIM inh = inhibitors of MCL1 binding to BIM-BH3, primary screen, biochemical, fluorescence polarization; Induced myeloid leukemia cell differentiation protein Mcl-1 (Homo sapiens), Q07820; GST-MCL1 / FITC-Bim-BH3 fluorescence polarization; inhibition, % at 10.9 µM; 320,000 tested, 0.68% active; AID 2057, 2009;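 active means inhibition above the mean inhibition of all tested compounds plus 3 SD, set per campaign, cut at about 40% in these data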;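 further: higher means more loss of mP so more displacement of Bim peptide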
GLD-1 TGE cf = GLD-1/TGE RNA binding inhibitors, retest, confirmation, biochemical, fluorescence polarization, triplicate; inhibition, % at 5.96 µM; GLD-1/FL-TGE RNA fluorescence polarization; shares compounds with GLD-1 RNA inh; AID 2459, 2010; 550 tested, 10% active;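 active means average inhibition across triplicates above the hit cutoff set in the primary screen, cut at about 32% in these data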
Large screens that a line does not name were inactive (follow-up assays come after a bar, where shown). The list is not random: actives were taken first. Their share in the collection is about 2.3%.

CCNC(=O)CC1SC(=Nc2ccc(C)c([N+](=O)[O-])c2)N(C)C1=O (stereo unspecified)	GLD-1 RNA inh 31 (no result: Mcl1-Noxa inh, Bim-Mcl-1, Mcl1 Bid PPI) | GLD-1 TGE cf inactive
Cc1ccc(NC(=O)c2ccc3nsnc3c2)c(C)c1	none (no result: Mcl1-Noxa inh, Bim-Mcl-1, Mcl1 Bid PPI)
O=C(NCc1ccon1)C1CCC(=O)N(CCc2ccc(Cl)cc2)C1 (stereo unspecified)	none (no result: Mcl1-Noxa inh, Bim-Mcl-1, Mcl1 Bid PPI)
COc1ccc(-c2nn(-c3ccccc3)cc2/C=C(\CC(=O)O)c2nc3ccccc3s2)cc1OC	none
CC(=O)NN1C(=O)/C(=C/c2ccc(C(C)C)cc2)SC1=S	none
O=C(/C=C/c1ccc(Cl)cc1)NCc1cccs1	GLD-1 RNA inh 65 | GLD-1 TGE cf inactive
CCOc1ccccc1N1CCN(CC(=O)Nc2cc(C)on2)CC1	none
CCN1C/C(=C/c2cccs2)c2nc3ccccc3c(C(=O)O)c2C1	GLD-1 RNA inh 35, Bcl-xL primary 32 (no result: Bim-Mcl-1) | GLD-1 TGE cf 34
O=C(CN(C1CCCCC1)C1CCCCC1)N1CCc2ccccc2C1	GLD-1 RNA inh 39 | GLD-1 TGE cf inactive
Nc1c(C(=O)OCC(=O)Nc2ccccc2Br)[nH]c(=O)[nH]c1=O	GLD-1 RNA inh 39.3 (no result: Mcl1-Noxa inh, Bim-Mcl-1, Bcl-xL primary, Mcl1 Bid PPI, MCL1-BIM inh) | GLD-1 TGE cf inactive
Cc1ccc(C2C(C#N)=C(N)Oc3cc4c(cc32)OCO4)cc1 (stereo unspecified)	none
O=C(CCCCCCCC(=O)c1ccccc1)c1ccccc1	none
C=CCN(C(=O)c1ccc2snnc2c1)c1ccccc1	none (no result: Mcl1-Noxa inh, Bim-Mcl-1, Mcl1 Bid PPI)
CCOC(=O)C1=C(Cc2ccc(F)cc2)C(=O)c2ccccc2C1=O	GLD-1 RNA inh 66, Bcl-xL primary 35, MCL1-BIM inh 41 | GLD-1 TGE cf inactive
COC(=O)CN1C(=O)N/C(=C/c2ccc(C)o2)C1=O	GLD-1 RNA inh 63 | GLD-1 TGE cf inactive
Cc1cccc(OCC(=O)NNC(=O)c2ccc([N+](=O)[O-])cc2)c1	none
COC(=O)c1ccc(NC(=O)CSc2nnc(-c3ccccc3Br)n2-c2ccccc2)cc1	GLD-1 RNA inh 46 (no result: Mcl1-Noxa inh, Bim-Mcl-1, Mcl1 Bid PPI) | GLD-1 TGE cf inactive
O=C(COC(=O)C12CC3CC(CC(Cl)(C3)C1)C2)Nc1ccccc1	none (no result: Mcl1-Noxa inh, Bim-Mcl-1, Bcl-xL primary, Mcl1 Bid PPI, MCL1-BIM inh)
CCCCCCc1cc2cc(S(=O)(=O)c3ccc(C)cc3)c(=O)oc2cc1O	GLD-1 RNA inh 39.3 | GLD-1 TGE cf inactive
O=C(CN1C(=O)C2CC=C(Cl)CC2C1=O)NCc1ccccc1 (stereo unspecified)	GLD-1 RNA inh 41.9, Bcl-xL primary 41.5, MCL1-BIM inh 42.1 | GLD-1 TGE cf 32.9
CCC1CCc2sc(C(=O)NCC(c3ccc(OC)cc3)N3CCCC3)cc2C1 (stereo unspecified)	GLD-1 RNA inh 49 (no result: Mcl1-Noxa inh, Bim-Mcl-1, Mcl1 Bid PPI) | GLD-1 TGE cf inactive
Cc1cccc(S(=O)(=O)C(C#N)c2nc3ccccc3nc2N2CCOCC2)c1 (stereo unspecified)	GLD-1 RNA inh 41, Bcl-xL primary 32 | GLD-1 TGE cf inactive
Cc1cc(C(=O)N/N=C/c2cccc([N+](=O)[O-])c2O)n[nH]1	none
O=C(Nc1cccc2c1C(=O)NC2=O)c1ccc(S(=O)(=O)N2CCCC2)cc1	GLD-1 RNA inh 36, Bcl-xL primary 31 (no result: Mcl1-Noxa inh, Mcl1 Bid PPI) | GLD-1 TGE cf inactive
Cc1ccc(OCCN(C)C(=O)C2CCC(=O)N(CCCN3CCOCC3)C2)cc1 (stereo unspecified)	none (no result: Mcl1-Noxa inh, Bim-Mcl-1, Mcl1 Bid PPI)
COc1ccc(-c2cc(C(=O)O)c3c(C)nn(-c4ccccn4)c3n2)cc1	none
CCN(CC)CCNC(C(=O)Nc1cc(C(F)(F)F)ccc1Cl)c1ccccc1 (stereo unspecified)	GLD-1 RNA inh 35 | GLD-1 TGE cf inactive
O=C1COc2ccc(C(=O)COC(=O)CCSc3ccccc3)cc2N1	GLD-1 RNA inh 59 (no result: Bim-Mcl-1) | GLD-1 TGE cf inactive
CCCNC(=O)c1csc2c1CCCCC2	none
CCc1n[nH]c(=S)n1/N=C/c1cc(Br)c(O)c(OC)c1	GLD-1 RNA inh 56 (no result: Bim-Mcl-1) | GLD-1 TGE cf inactive
CCn1c(COc2ccccc2)nnc1SCC(=O)CC(=O)Nc1ccccc1OC	GLD-1 RNA inh 35 | GLD-1 TGE cf inactive
Oc1ccc(-c2nc3ccccc3nc2-c2ccccc2)cc1	none (no result: Mcl1-Noxa inh, Bim-Mcl-1, Mcl1 Bid PPI)
CCC12OC(=N)C(C#N)(C1C)C(C#N)(C#N)C(c1ccccc1)O2 (stereo unspecified)	GLD-1 RNA inh 33 | GLD-1 TGE cf inactive
COc1ccc(NC2CCCN(C(=O)c3cc(CC(C)C)nc(N)n3)C2)cc1 (stereo unspecified)	none (no result: Mcl1-Noxa inh, Bim-Mcl-1, Mcl1 Bid PPI)
NC1=NC2(CCCCC2)n2c(nc3ccccc32)N1	none
COC(=O)c1ccc(CNC(=O)Cn2nnnc2CN(C)C(C)C)cc1	GLD-1 RNA inh 138.2 (no result: Mcl1-Noxa inh, Bim-Mcl-1, Mcl1 Bid PPI) | GLD-1 TGE cf inactive
Cc1nc(-c2cccs2)ccc1C(=O)O	none
CCOC(=O)NC(=O)C(/C=N/c1sccc1C(=O)OC)=C(\C)O	GLD-1 RNA inh 46 | GLD-1 TGE cf inactive
COC(=O)COc1ccc(/C=C2/NC(=O)N(CC(=O)OC)C2=O)cc1	none
COc1ccc(S(=O)(=O)C(C#N)c2nc3ccccc3nc2N2CCC(C)CC2)cc1 (stereo unspecified)	GLD-1 RNA inh 42, Bcl-xL primary 49, MCL1-BIM inh 47 (no result: Mcl1-Noxa inh, Bim-Mcl-1, Mcl1 Bid PPI) | GLD-1 TGE cf inactive
Cc1nn(-c2ccccc2)c(C)c1NC(=O)COC(=O)c1cccc(OC(F)F)c1	none (no result: Mcl1-Noxa inh, Bim-Mcl-1, Mcl1 Bid PPI)
O=C(N/N=C/c1ccc[nH]1)c1ccc([N+](=O)[O-])cc1	GLD-1 RNA inh 57 | GLD-1 TGE cf inactive
CC(=O)Nc1cccc(C(=O)NC2CCCc3c2cnn3-c2cc(C)cc(C)c2)c1 (stereo unspecified)	GLD-1 RNA inh 58 (no result: Mcl1-Noxa inh, Bim-Mcl-1, Mcl1 Bid PPI) | GLD-1 TGE cf inactive
COc1ccc(C(=O)N2CCN(CC(=O)N3CCOCC3)CC2)cc1	none (no result: Mcl1-Noxa inh, Bim-Mcl-1, Mcl1 Bid PPI)
c1ccc2cc3[nH]c(CN4CCOCC4)nc3cc2c1	none
NS(=O)(=O)c1ccc2c(c1)C1C=CCC1C(C1CC=CCC1)N2 (stereo unspecified)	GLD-1 RNA inh 34, Bcl-xL primary 46, MCL1-BIM inh 44 | GLD-1 TGE cf inactive
